PubChem BioAssay (Tox21)
A number with no mark means an inactive call. Records with an inconclusive call do not appear. Where a call stands in place of a potency, no number is given. Activity calls are given as the source filed them. Calls follow the shape of the dose curve; as a rule, active = well fitted curve in the direction sought with a large enough effect in the repeat runs; inconclusive = weak or mixed curves; inactive = no such curve, though single readings can be large; an effect the other way counts as inactive or inconclusive.

assay: qHTS assay to identify small molecule HDAC inhibitors (AID 1259364); settings: HCT-116 HDAC-Glo I/II luminescence, 2 h; series mostly up to 92.4 µM; also: nearly all actives have a fitted effect of over 45% in size; also: potency is read from the fitted curve at half-maximal effect; as to activity change, negative = inhibition: top concentration of the series differs between compounds
In short: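 Wild-type HCT-116 cells were plated overnight, exposed to compounds for 2 h at 37 °C, then given HDAC-Glo class I/II luminogenic reagent for 30 min at room temperature before luminescence was read.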

Q: Which Potency does the source give for `O=C(NCCO[N+](=O)[O-])c1cccnc1` here?
A: inactive

Q: With `CN(C)CCN(Cc1ccsc1)c1ccccn1` as the molecule, how does the Potency read?
A: inactive

Q: For `Nc1cc(C(=O)O)c(O)c(S(=O)(=O)O)c1`, which Potency is on record?
A: inactive

Q: Which Potency does the source give for `O=S(c1cc(Cl)cc(Cl)c1O)c1cc(Cl)cc(Cl)c1O` here?
A: inactive

Q: With `COC(=O)c1ccc(I)cc1S(=O)(=O)NC(=O)Nc1nc(C)nc(OC)n1` as the molecule, how does the Potency read?
A: inactive

Q: Which Potency does the source give for `C[C@H]1C[C@H]2[C@@H]3CCC4=CC(=O)C=C[C@]4(C)[C@@]3(Cl)[C@@H](O)C[C@]2(C)[C@@]1(O)C(=O)CO` here?
A: inactive

Q: With `CC(C)Nc1ccc(NC(C)C)c2c1C(=O)c1ccccc1C2=O` as the molecule, how does the Potency read?
A: 12.7 µM (active)

Q: With `CC(C)OC(=O)C(C)N(C(=O)c1ccccc1)c1ccc(F)c(Cl)c1` (stereo not given) as the molecule, how does the Potency read?
A: inactive

Q: With `CC(C)(CO)[N+](=O)[O-]` as the molecule, how does the Potency read?
A: inactive

Q: Which Potency does the source give for `COc1ccc(C(=O)N2CCN(CC(=O)N3CCOCC3)CC2)cc1` here?
A: inactive

Q: With `O=C(O)c1ccccc1Cl` as the molecule, how does the Potency read?
A: inactive

Q: Which Potency does the source give for `CCCCCCCC#N` here?
A: inactive

Q: Which Potency does the source give for `CC1(c2ccccc2)OC(C(=O)O)=CC1=O` (stereo not given) here?
A: inactive

Q: With `NC(N)=NCCC[C@H](N)C(=O)O` as the molecule, how does the activity change, negative = inhibition read?
A: 1.7% [at 8.39 µM]

Q: For `CC/C=C\CCOC(=O)CC`, which Potency is on record?
A: inactive

Q: With `CN1CCN(C(c2ccccc2)c2ccccc2)CC1` as the molecule, how does the Potency read?
A: inactive

assay: qHTS assay to identify small molecule HDAC inhibitors - cell viability counter screen (AID 1259365); settings: HCT-116 viability, CellTiter-Glo ATP luminescence, 2 h; series mostly up to 92.4 µM; also: nearly all actives have a fitted effect of over 50% in size
In short: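 Measured quantity is CellTiter-Glo luminescence from wild-type HCT-116 cells after compound incubation of 2hr at 37C, 5% CO2; reagent developed 30min at room temperature.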

Q: Which Potency does the source give for `CC(=O)NO` here?
A: inactive

Q: With `Cc1nn(C)c(Oc2ccccc2)c1/C=N/OCc1ccc(C(=O)OC(C)(C)C)cc1` as the molecule, how does the Potency read?
A: inactive

Q: For `O=C1OC(CN2CCOCC2)CN1/N=C/c1ccc([N+](=O)[O-])o1` (stereo not given), which Potency is on record?
A: inactive

Q: With `COCCCN1CCC(NC(=O)c2cc(Cl)c(N)c3c2OCC3)CC1` as the molecule, how does the Potency read?
A: inactive

Q: With `C1CCCNCCC1` as the molecule, how does the Potency read?
A: inactive

Q: For `CCC(Cl)CCC(Cl)C(Cl)CC(Cl)C(Cl)C(Cl)CCl` (stereo not given), which Potency is on record?
A: inactive

Q: Which Potency does the source give for `CCCCC(CC)COC(=O)COc1ccc(Cl)cc1Cl` (stereo not given) here?
A: inactive

Q: For `CCC(C)O` (stereo not given), which Potency is on record?
A: inactive

Q: Which Potency does the source give for `C[C@@H](c1ncncc1F)C(O)(Cn1cncn1)c1ccc(F)cc1F` (stereo not given in full) here?
A: inactive

Q: For `CC(C)(C)OCC1CO1` (stereo not given), which Potency is on record?
A: inactive

Q: With `COS(=O)(=O)C(F)(F)F` as the molecule, how does the Potency read?
A: inactive

Q: For `C[Si](C)(CCCN)O[Si](C)(C)CCCN`, which Potency is on record?
A: inactive

Q: For `O=C1OC(=O)C2C3C=CC(C3)C12` (stereo not given), which Potency is on record?
A: inactive

Q: Which Potency does the source give for `CC(C)(C)Cl` here?
A: inactive

Q: For `Cc1ccc(C(C)OC(=O)C2(C)CCC(C(=O)O)C2(C)C)cc1` (stereo not given), which Potency is on record?
A: inactive

Q: For `CC(CSC(=O)c1ccccc1)C(=O)N1C[C@@H](Sc2ccccc2)C[C@H]1C(=O)O` (stereo not given in full), which activity change, negative = cytotoxicity is on record?
A: -1.25% [at 19 µM]

Q: Which Potency does the source give for `O=C(NCCO[N+](=O)[O-])c1cccnc1` here?
A: inactive

Q: With `CN(C)CCN(Cc1ccsc1)c1ccccn1` as the molecule, how does the Potency read?
A: inactive

Q: With `Nc1cc(C(=O)O)c(O)c(S(=O)(=O)O)c1` as the molecule, how does the Potency read?
A: inactive

Q: Which Potency does the source give for `O=S(c1cc(Cl)cc(Cl)c1O)c1cc(Cl)cc(Cl)c1O` here?
A: inactive

Q: For `COC(=O)c1ccc(I)cc1S(=O)(=O)NC(=O)Nc1nc(C)nc(OC)n1`, which Potency is on record?
A: inactive

Q: For `C[C@H]1C[C@H]2[C@@H]3CCC4=CC(=O)C=C[C@]4(C)[C@@]3(Cl)[C@@H](O)C[C@]2(C)[C@@]1(O)C(=O)CO`, which Potency is on record?
A: inactive

Q: With `CC(C)OC(=O)C(C)N(C(=O)c1ccccc1)c1ccc(F)c(Cl)c1` (stereo not given) as the molecule, how does the Potency read?
A: inactive

Q: Which Potency does the source give for `CC(C)(CO)[N+](=O)[O-]` here?
A: inactive

Q: For `COc1ccc(C(=O)N2CCN(CC(=O)N3CCOCC3)CC2)cc1`, which Potency is on record?
A: inactive

Q: For `O=C(O)c1ccccc1Cl`, which Potency is on record?
A: inactive

Q: Which Potency does the source give for `CCCCc1ncc(/C=C(\Cc2cccs2)C(=O)O)n1Cc1ccc(C(=O)O)cc1` here?
A: inactive

Q: Which Potency does the source give for `CC1(c2ccccc2)OC(C(=O)O)=CC1=O` (stereo not given) here?
A: inactive

Q: With `NC(N)=NCCC[C@H](N)C(=O)O` as the molecule, how does the activity change, negative = cytotoxicity read?
A: 4.6% [at 8.39 µM]

Q: Which Potency does the source give for `CC/C=C\CCOC(=O)CC` here?
A: inactive

Q: With `CN1CCN(C(c2ccccc2)c2ccccc2)CC1` as the molecule, how does the Potency read?
A: inactive

assay: qHTS assay to identify small molecule agonists of the sonic hedgehog signaling (Shh) pathway - cell viability counter screen (AID 1259366); settings: NIH/3T3 Gli1-Luc viability, CellTiter-Fluor, 24 h; series mostly up to 92.4 µM; also: nearly all actives have a fitted effect of over 50% in size
In short: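 In quantitative high-throughput format, 3T3 Gli1-Luc cells were exposed to compounds for 24hr and multiplexed for viability using CellTiter-Fluor, incubated 1hr at 37C before the fluorescence read.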

Q: For `CN1Cc2cc(C(=O)N3CCC(C4CCNCC4)CC3)ccc2NC(CC(=O)O)C1=O` (stereo not given), which Potency is on record?
A: inactive

Q: With `CC(=O)NO` as the molecule, how does the Potency read?
A: inactive

Q: With `CC(=O)[O][Al][O]C(C)=O` as the molecule, how does the Potency read?
A: inactive

Q: For `O=C1OC(CN2CCOCC2)CN1/N=C/c1ccc([N+](=O)[O-])o1` (stereo not given), which Potency is on record?
A: inactive

Q: Which Potency does the source give for `COCCCN1CCC(NC(=O)c2cc(Cl)c(N)c3c2OCC3)CC1` here?
A: inactive

Q: Which Potency does the source give for `C1CCCNCCC1` here?
A: inactive

Q: For `CCC(Cl)CCC(Cl)C(Cl)CC(Cl)C(Cl)C(Cl)CCl` (stereo not given), which Potency is on record?
A: inactive

Q: With `CCCCC(CC)COC(=O)COc1ccc(Cl)cc1Cl` (stereo not given) as the molecule, how does the Potency read?
A: inactive

Q: Which Potency does the source give for `CCC(C)O` (stereo not given) here?
A: inactive

Q: Which Potency does the source give for `C[C@@H](c1ncncc1F)C(O)(Cn1cncn1)c1ccc(F)cc1F` (stereo not given in full) here?
A: inactive

Q: For `CC(C)(C)OCC1CO1` (stereo not given), which Potency is on record?
A: inactive

Q: With `C[Si](C)(CCCN)O[Si](C)(C)CCCN` as the molecule, how does the Potency read?
A: inactive

Q: With `O=C1OC(=O)C2C3C=CC(C3)C12` (stereo not given) as the molecule, how does the Potency read?
A: inactive

Q: For `CC(C)(C)Cl`, which Potency is on record?
A: inactive

Q: For `Cc1ccc(C(C)OC(=O)C2(C)CCC(C(=O)O)C2(C)C)cc1` (stereo not given), which Potency is on record?
A: inactive

Q: Which viability change, negative = cytotoxic does the source give for `CC(CSC(=O)c1ccccc1)C(=O)N1C[C@@H](Sc2ccccc2)C[C@H]1C(=O)O` (stereo not given in full) here?
A: -5.51% [at 19 µM]

Q: With `CN(C)CCN(Cc1ccsc1)c1ccccn1` as the molecule, how does the Potency read?
A: inactive

Q: With `COC(=O)c1ccc(I)cc1S(=O)(=O)NC(=O)Nc1nc(C)nc(OC)n1` as the molecule, how does the Potency read?
A: inactive

Q: Which Potency does the source give for `C[C@H]1C[C@H]2[C@@H]3CCC4=CC(=O)C=C[C@]4(C)[C@@]3(Cl)[C@@H](O)C[C@]2(C)[C@@]1(O)C(=O)CO` here?
A: inactive

Q: With `CC(C)Nc1ccc(NC(C)C)c2c1C(=O)c1ccccc1C2=O` as the molecule, how does the Potency read?
A: inactive

Q: With `CC(C)OC(=O)C(C)N(C(=O)c1ccccc1)c1ccc(F)c(Cl)c1` (stereo not given) as the molecule, how does the Potency read?
A: inactive

Q: With `CC(C)(CO)[N+](=O)[O-]` as the molecule, how does the Potency read?
A: inactive

Q: Which Potency does the source give for `COc1ccc(C(=O)N2CCN(CC(=O)N3CCOCC3)CC2)cc1` here?
A: inactive

Q: Which Potency does the source give for `CCCCCCCC#N` here?
A: inactive

Q: Which Potency does the source give for `CCCCc1ncc(/C=C(\Cc2cccs2)C(=O)O)n1Cc1ccc(C(=O)O)cc1` here?
A: inactive

Q: With `CC1(c2ccccc2)OC(C(=O)O)=CC1=O` (stereo not given) as the molecule, how does the Potency read?
A: inactive

Q: With `NC(N)=NCCC[C@H](N)C(=O)O` as the molecule, how does the viability change, negative = cytotoxic read?
A: -3.86% [at 8.39 µM]

Q: With `CC/C=C\CCOC(=O)CC` as the molecule, how does the Potency read?
A: inactive
